GPR151 activ = human GPR151 activation. Q8TDV0. PathHunter beta-arrestin GPR151 cells, luminescence. activation, % at 11.2 µM. 650,000 compounds, 1% hits; in the data active means activation above about 4.9%
Target sequence (Q8TDV0 whole entry, looked up): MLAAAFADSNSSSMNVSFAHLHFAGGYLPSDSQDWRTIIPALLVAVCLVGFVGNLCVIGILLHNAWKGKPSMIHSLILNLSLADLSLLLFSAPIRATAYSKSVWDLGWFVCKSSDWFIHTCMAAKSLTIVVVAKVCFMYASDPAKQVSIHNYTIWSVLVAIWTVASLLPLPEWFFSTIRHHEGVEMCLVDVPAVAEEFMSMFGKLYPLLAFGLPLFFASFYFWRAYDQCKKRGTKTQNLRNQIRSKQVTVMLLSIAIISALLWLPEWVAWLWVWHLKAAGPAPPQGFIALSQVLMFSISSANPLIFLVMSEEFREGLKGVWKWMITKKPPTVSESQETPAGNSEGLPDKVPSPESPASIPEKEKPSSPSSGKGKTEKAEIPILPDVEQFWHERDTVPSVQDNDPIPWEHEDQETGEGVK
TEAD-YAP inh = TEAD-YAP interaction inhibition; HEK-TIYL cells, TEAD-Gal4/YAP UAS-luciferase luminescence; inhibition, % at 9.12 µM; 640,000 compounds, 1.4% hits; in the data active means inhibition above about 32%
MITF primary = human MITF inhibition, primary screen; inhibition, % at 2.6 µM; 650,000 compounds, 0.91% hits; AlphaScreen MITF homodimerization, bead proximity signal; AID 1259374; in the data active means inhibition above about 50%
FBW7 act = human FBW7 E3 ligase activation, primary screen. 650,000 compounds, 0.13% hits. normalized activity (activation), % at 26.1 µM. AlphaScreen FBW7–phospho-cyclin E peptide binding, activator screen. AID 1259310. Q969H0; in the data active means normalized activity above about 1.9%;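 further: purified mutant Fbw7 with reduced substrate affinity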
GPR151 conf act = confirmation of human GPR151 activators; activation, % at 11.2 µM; AID 1508609; shares compounds with GPR151 activ; 6,700 tested, under 10 active; GPR151 PathHunter beta-arrestin cells, luminescence, 90 min; % of EA-reagent control over plate median;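 active means mean percent activation across replicates above the confirmation screen cutoff of 4.91%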
GPR119 ag = GPR119 activation, counter-screen for GPR151 activators; 6,700 compounds, 0.3% hits; shares compounds with GPR151 activ; AID 1508611; GPR119 PathHunter beta-arrestin cells, luminescence, 90 min; 0 = compound-well median, 100 = enzyme-acceptor control; activation, % at 11.2 µM;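 active means mean percent activation in the counterscreen above 29.09%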;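 further: counterscreen on off-target GPR119 to flag nonselective hits from the GPR151 activator screen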
Hits are given with their value; . = inactive; / = no result shown. Sampled rows, rich in hits. Any-hit rate of the full collection: about 3.5%.

SMILES	GPR151 activ	TEAD-YAP inh	MITF primary	FBW7 act	GPR151 conf act	GPR119 ag
CC(C)c1nnc(-c2cc3ccccc3n2Cc2ccccc2)o1	5.6	.	.	.	.	.
O=C(NC1CCN(Cc2ccccc2)CC1)c1ccc2nc(NCc3cccnc3)sc2c1	.	.	.	.	/	/
O=[N+]([O-])c1ccc(CSC2=NCCN2)cc1	7.2	.	.	.	.	.
COc1ccc(NC(=O)c2sc3nc4c(cc3c2N)C(=O)CCC4)cc1	10.1	.	.	.	.	.
O=C(Nc1ccccn1)c1cc2cc(Br)ccc2oc1=O	.	.	.	.	/	/
CC(C)OC(=O)c1cccc(C(=O)Oc2ccc(Br)cc2)n1	6.7	.	.	.	.	.
O=C(COc1ccccc1[N+](=O)[O-])N/N=C/c1ccccc1Cl	22	.	.	.	.	.
CC(C)c1ccc(/C=N/Nc2nncc(=O)[nH]2)cc1	5.6	.	.	.	.	.
COC(=O)c1cn[nH]c1NC(=S)Nc1c(C)cccc1C	.	.	.	.	/	/
O=C(N/N=C\c1ccc(Br)cc1)c1cc([N+](=O)[O-])cc([N+](=O)[O-])c1	.	.	.	.	/	/
COC(=O)c1c(NC(=O)CSc2ncnc3sc(C)c(C)c23)sc(Cl)c1-c1ccccc1	.	.	.	.	/	/
Cc1oc(-c2ccccc2Cl)nc1CSCC(=O)NC(C)(C)C	5.2	.	.	.	.	.
COC(=O)C1=C(C(=O)OC)[C@@H]2N(C)c3ccccc3[C@@]23CCC(=O)N(CCCOC(C)C)C3=N1	7.2	/	.	.	.	.
CC(C)c1ccc2oc(-c3ccc(NC(=O)c4ccccc4Br)cc3)nc2c1	.	.	.	.	/	/
CC(=O)c1cccc(NC(=O)CC2S\C(=N/N=C/C=C/c3ccccc3)NC2=O)c1 (configuration not stated)	9.3	.	.	.	.	.
O=C(NCc1ccccc1Cl)C(=O)Nc1cccc(F)c1	.	.	.	.	/	/
O=C(CN1C(=O)COc2ccccc21)Nc1cccc(F)c1	5.2	.	.	.	.	.
Cc1nnc2c(N3CCN(c4ccccn4)CC3)nc3ccccc3n12	6.2	.	.	.	.	.
O=C1CC(=O)c2ccccc2N1	.	.	.	.	/	/
C=CCOc1c(/C=C2/SC(=S)N(CCC(=O)O)C2=O)cccc1OC	.	.	.	.	/	/
O=C(/C=C/Nc1ccc(O)cc1)c1ccc(Cl)cc1	.	.	.	.	/	/
c1ccc(-c2noc(-c3ccncc3)n2)nc1	.	.	.	.	/	/
CC(C)(C)NC(=O)NC(=O)COC(=O)Cc1ccc(Cl)c(Cl)c1	7.2	.	.	.	.	.
CC(=O)Oc1ccc2c(=O)c(-c3cc4ccccc4o3)coc2c1	.	.	.	.	/	/
c1nc(N2CCCCC2)c2sc3nc(N4CCOCC4)c4c(c3c2n1)CCCC4	6.2	.	.	.	.	.
SMILES	GPR151 activ	TEAD-YAP inh	MITF primary	FBW7 act	GPR151 conf act	GPR119 ag
CCOc1cc(CN2CCN(Cc3cccc(C)c3)CC2)ccc1OC	.	.	.	.	/	/
Cc1nc2c(C(=O)N3CCCC3)cnn2c(C)c1Cc1cccc(Cl)c1	5.5	.	.	.	.	.
Cc1ccc(NS(=O)(=O)c2ccc(NC(=O)CCCOc3ccccc3)cc2)cc1	6.7	.	.	.	.	.
Cc1ccc2c(CC(=O)Nc3sc4c(c3C(N)=O)CCCC4)coc2c1	.	.	.	.	/	/
Cc1cc2ncn(-c3ncnc4sc5c(c34)CCCC5)c2cc1C	4.9	.	.	.	.	.
Cc1cnc(Nc2ccccc2)nc1NCCOc1ccccc1	6.0	.	.	.	.	.
Cc1nnc(N/N=C/c2ccc(Br)cc2)[nH]c1=O	.	.	.	.	/	/
COc1ccc(C(=O)Nc2ccc(C(=O)N/N=C/c3ccc(O)cc3O)cc2)cc1	8.6	.	.	.	.	.
COCCCNCCOc1ccc(Cl)cc1C	.	.	.	.	/	/
COc1ccc(-c2nnc(NC(=O)CSc3nncn3C)s2)cc1	.	.	.	.	/	/
O=C(NC(c1ccccc1Cl)c1ccc2cccnc2c1O)c1ccccc1 (configuration not stated)	7.5	72	.	.	.	.
CC(=O)Oc1ccccc1N1C(=O)C2C3CCC(C3)C2C1=O (configuration not stated)	.	.	.	.	/	/
Oc1ccc(CCNc2ccnc(N3CCN(c4ccccn4)CC3)n2)cc1	6.2	.	.	.	.	.
CSc1ccc(CNc2ncc(-c3ccccc3)n2C)cc1	7.7	.	.	.	.	.
CCOc1ccccc1Nc1nnc(-c2cc3ccccc3oc2=O)s1	.	.	.	.	/	/
CC(=O)Nc1cccc(NC(=O)COc2cccc3ccc(N4CCCC4)nc23)c1	5.3	.	.	.	.	.
COc1ccc(C(=O)N2CCC(N3CCCC3)CC2)cc1	.	.	.	.	/	/
COC(=O)c1ccc(NC(=O)C2CC(=O)N(Cc3ccc4c(c3)OCO4)C(=Nc3cccc(C(F)(F)F)c3)S2)cc1 (configuration not stated)	6.4	.	.	.	.	.
COc1cc(NC(=O)c2cccc(-c3cccc(C(C)=O)c3)c2)cc(OC)c1OC	.	.	.	.	/	/
Cc1ccc(NC(=O)CS(=O)(=O)c2ccccc2)cc1	6.1	.	.	.	.	.
Cc1ncn(-c2ccc(Nc3nccc(Nc4cccnc4)n3)cc2)n1	.	.	.	.	/	/
CC(=O)C(CC(=O)N1CCC(Cc2ccccc2)CC1)C(=O)c1ccccc1 (configuration not stated)	.	.	.	.	/	/
CCCCOc1ccc(OCC(=O)N/N=C/c2cccc(OC)c2)cc1	5.7	.	.	.	.	.
CC(=O)c1cccc(NC(=O)c2ccc(OCC(C)C)cc2)c1	.	.	.	.	/	/
NC(=O)CCC(NC(N)=O)C(=O)O (configuration not stated)	.	.	.	.	/	/
CC(=O)NCCNCc1c(C(=O)N2CCc3ccccc3C2)nc2ccc(Cl)cn12	.	.	.	.	/	/
O=C(Cc1ccc(Cl)cc1)Nc1ncc([N+](=O)[O-])s1	.	.	.	.	/	/
CC(C)(C)NC(=O)C(c1ccccn1)N(Cc1ccccc1)C(=O)c1csnn1 (configuration not stated)	4.9	.	.	.	.	.
Cc1onc(-c2ccccc2Cl)c1C(=O)Nc1c(C(C)C)cccc1C(C)C	.	.	.	.	/	/
